Hits are enriched below; roughly 1.1% of the tested compounds scored in any of these assays.
BJeLR lethal – BJeLR cell viability loss; BJeLR (HRASV12) viability, CellTiter-Glo ATP luminescence, 48 h; inhibition, % (no concentration beside the values); 300,000 tested, 0.17% active; in the data active means inhibition above about 50%
Mtb BioA inh – inhibitors of Mycobacterium tuberculosis BioA enzyme; purified M. tuberculosis BioA enzyme, plate reader; inhibition, % at 9.99 µM; 360,000 tested, 0.096% active; in the data active means inhibition above about 40%
Y pestis TopoI – Y. pestis Topo-I inhibition via cleavage products | AID 504884 | Y. pestis Topo-I cleavage product accumulation, plate reader | activity, % at 10 µM | 360,000 tested, 0.064% active; in the data active means activity above about 50%, passing the limit was not always enough
Mtb bLac sens – beta-lactam sensitization of Mtb H37Rv; M. tuberculosis H37Rv growth with meropenem, percent inhibition; 330,000 tested, 0.27% active; AID 434955; inhibition, % at 25 µM; call rule not given here;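 further: growth measured after seven days incubation then overnight dye step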
CCHFV vOTU inh – blocks the CCHF virus ovarian tumor domain protease; CCHFV vOTU protease, Pep-AMC fluorescence; inhibition, % at 11.5 µM; 370,000 tested, 0.55% active; AID 651958; in the data active means inhibition above about 30%
RecA intein inh – blocks M. tuberculosis RecA intein splicing. P9WHJ3. cell-free RecA intein splicing, fluorescence. inhibition, % (concentration not given with the values). 290,000 tested, 0.75% active. AID 2221; in the data active means inhibition above about 30%
Large screens that a line does not name were inactive.

Cc1ccc(/C=C2/C(=O)ON=C2c2ccccc2)o1	BJeLR lethal 51 (no result: Mtb BioA inh)
O=C(c1ccc2c(c1)OCO2)N1CCN(c2ccc(Cl)cc2)CC1	none (no result: Mtb BioA inh)
CC1=NN(c2cccc([N+](=O)[O-])c2)C(=O)C1	RecA intein inh 84
O=[N+]([O-])c1ccc(Oc2cccc(F)c2)c2ccncc12	RecA intein inh 73 (no result: Mtb BioA inh)
CCn1c(COc2ccc(Cl)cc2)nnc1SC1CCc2ccccc2C1=O (stereo unspecified)	RecA intein inh 62
Cc1ccc(NC(=O)[C@H](Cc2c[nH]c3ccccc23)NC(=O)[C@@H]2Cc3ccccc3CN2)c(C)c1	BJeLR lethal 65 (no result: RecA intein inh)
Clc1ccccc1Nc1nnc(-c2ccncc2)s1	BJeLR lethal 85 (no result: Mtb BioA inh)
Cn1c(SCC(=O)NCc2cccs2)nnc1-c1ccncc1	Y pestis TopoI 56
CC(C)(C)c1[nH]nc2c1C(c1ccncc1)C(C#N)=C(N)O2 (stereo unspecified)	none
CC(C)NC(=O)Nc1ccc2c(c1)C(=O)N([C@@H](C)CO)C[C@@H](C)[C@H](CN(C)Cc1ccncc1)O2	none (no result: BJeLR lethal, Y pestis TopoI, Mtb bLac sens, CCHFV vOTU inh, RecA intein inh)
O=C(c1cccc(C(=O)N2CCN(c3ncccn3)CC2)c1)N1CCN(c2ncccn2)CC1	none
Cc1ccccc1Cn1cc(CCC(=O)N2CCOCC2)c2ccccc21	Y pestis TopoI 54 (no result: Mtb BioA inh)
Cc1nccn1-c1c([N+](=O)[O-])c(=O)n(C)c2ccccc12	RecA intein inh 45
O=C(NCc1ccccc1)c1ccc2nccnc2c1	none
CO[C@@H]1CN(C)C(=O)c2ccc(NC(C)=O)cc2OC[C@@H](C)N(C(=O)C2CCC2)C[C@@H]1C	none (no result: BJeLR lethal, Y pestis TopoI, Mtb bLac sens, CCHFV vOTU inh, RecA intein inh)
O=C1NCN(c2ccccc2)C12CCN(CCCC(c1ccc(F)cc1)c1ccc(F)cc1)CC2	RecA intein inh 38
CCOC(=O)C1=NN(N=O)C2(CC(=O)N(c3cc(C)cc(C)c3)C2=O)C1 (stereo unspecified)	none
O=C(Cc1ccncc1)NCC[C@@H]1CC[C@@H](NC(=O)C2CCCCC2)[C@@H](CO)O1	none (no result: BJeLR lethal, Y pestis TopoI, Mtb bLac sens, CCHFV vOTU inh, RecA intein inh)
COc1ccc(NC(=O)Nc2ccc3c(c2)[C@@H]2C[C@H](CC(=O)NC4CCCC4)O[C@@H](CO)[C@@H]2O3)cc1	none (no result: BJeLR lethal, Y pestis TopoI, Mtb bLac sens, CCHFV vOTU inh, RecA intein inh)
Cc1cccc(C(=O)c2cnc3ccccc3c2-c2ccccc2)c1	RecA intein inh 33
O=C(Nc1cccc(Cl)c1)N1C[C@H]2[C@@H](c3ccccc31)[C@H](CO)N2Cc1ccncc1	none (no result: BJeLR lethal, Y pestis TopoI, Mtb bLac sens, CCHFV vOTU inh, RecA intein inh)
CCN1/C(=C/C=C/c2sc3ccccc3[n+]2CC)Sc2ccccc21	BJeLR lethal 69 (no result: CCHFV vOTU inh)
CCc1ccc(NC(=O)[C@H](Cc2c[nH]c3ccccc23)NC(=O)[C@@H]2Cc3ccccc3CN2)cc1	BJeLR lethal 59 (no result: RecA intein inh)
COc1ccc(C)cc1Nc1c2c(nc3ccccc13)CCC2	BJeLR lethal 56 (no result: Mtb BioA inh)
CCc1ccc(OCC(=O)c2c(O)c3ccccc3oc2=O)cc1	none (no result: Mtb BioA inh)
CCN1/C(=C/C=C/C=C/c2sc3ccccc3[n+]2CC)Sc2ccccc21	BJeLR lethal 69 (no result: Mtb BioA inh, Y pestis TopoI, CCHFV vOTU inh)
O=C(NC(Nc1nc2ccc([N+](=O)[O-])cc2s1)(C(F)(F)F)C(F)(F)F)c1ccccc1Cl	BJeLR lethal 60 (no result: Mtb BioA inh)
CCOC(=O)CSc1nc2sc3c(c2c(=O)n1C1CCCCC1)CCN(C)C3	RecA intein inh 34
CCCCCc1cc(=O)oc2c(C(CCN3CCCC(C)C3)c3ccc(N(C)C)cc3)c(OC)cc(OC)c12 (stereo unspecified)	RecA intein inh 31 (no result: CCHFV vOTU inh)
CC1C/C(=C/c2ccncc2)C(=O)/C(=C/c2ccncc2)C1 (stereo unspecified)	BJeLR lethal 54
COc1ccc(-n2c(C)cc(C(=O)CCl)c2C)cc1	RecA intein inh 34
CCCc1[nH]nc2c1C(c1cc(OC)ccc1F)C(C#N)=C(N)O2 (stereo unspecified)	none
O=C1CCCC2=C1C(c1ccc(Br)cc1)c1c([nH]c(=S)[nH]c1=O)N2 (stereo unspecified)	none
O=C(N/N=C\c1c(O)ccc2ccccc12)c1ccc(S(=O)(=O)N2CCCCC2)cc1	BJeLR lethal 77 (no result: Mtb BioA inh)
COC(=O)Cc1cc(=O)n(-c2ccccc2)[nH]1	RecA intein inh 50 (no result: Mtb BioA inh)
O=[N+]([O-])c1ccc(N=Nc2ncc[nH]2)cc1	BJeLR lethal 74
CCC(=O)N1C[C@H](C)[C@H](OC)CN(C)C(=O)c2cc(NC(=O)Nc3cccc(F)c3)ccc2OC[C@H]1C	none (no result: BJeLR lethal, Y pestis TopoI, Mtb bLac sens, CCHFV vOTU inh, RecA intein inh)
Cc1noc(C)c1COC(=O)CCCOc1ccc(Cl)cc1Cl	Y pestis TopoI 61
CCCC1S/C(=N/N=C/c2ccco2)NC1=O (stereo unspecified)	none (no result: Mtb BioA inh)
